Reference: PubChem BioAssay (NCATS)
Records with an inconclusive call do not appear. Calls of active or inactive are those of the source. Calls come from the whole dose curve; as a rule, active = well fitted inhibition curve with a large enough effect; inconclusive = small, poorly fitted or top-dose-only effect; inactive = flat fitted curve, though single readings scatter. Square brackets hold non-standard residues; d marks the D form. Peptide text beside a SMILES is read from it. * marks the point of attachment. Dolaproine = CO[C@@H]([C@@H]1CCCN1)[C@@H](C)C(=O)O; Dil = CC[C@H](C)[C@H](NC)[C@@H](CC(=O)O)OC; Doe = c1ccc(C[C@H](N*)c2nccs2)cc1; Aib = CC(C)(N)C(=O)O

molecular target: Aldehyde dehydrogenase, mitochondrial (Homo sapiens) (UniProt P05091); test: qHTS for Inhibitors of the Aldehyde Dehydrogenase Family (ALDH2) Primary screen (AID 2061308); details: ALDH2 enzyme inhibition qHTS, 1536-well; series mostly up to 56 µM; activity change, negative = inhibition: at the top concentration;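 note: plate controls were vehicle for no effect and reference inhibitor for full effect; nearly all actives have a fitted effect of over 55% in size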

**Q.** How did the “activity change, negative = inhibition” value turn out when `C/C=C(/C)C(=O)O[C@H]1[C@@H]2[C@H](C)C(=O)O[C@@H]2C[C@@H](C)[C@@H]2C=CC(=O)[C@]21C` was run?
**A.** 1.95% (inactive)

**Q.** With `CC[C@H]1C2CC3[C@@H]4N(C)c5ccccc5[C@]45C[C@@H]([C@H]2[C@H]5O)N3[C@@H]1O` as the compound, how does the “activity change, negative = inhibition” value read?
**A.** 6.76% (inactive)

**Q.** With `C#C[C@]1(O)CC[C@H]2[C@@H]3CC[C@H]4Cc5nc6nc7ccccc7n6cc5C[C@]4(C)[C@H]3CC[C@@]21C` as the compound, how does the “activity change, negative = inhibition” value read?
**A.** -1.17% (inactive)

**Q.** With `CCOc1ccc(CCNC(=O)c2cc3sccc3n2CCN(C)C)cc1OCC` as the compound, how does the “activity change, negative = inhibition” value read?
**A.** 10.9% (inactive)

**Q.** For `O=C1Nc2ccc3ncsc3c2/C1=C/c1cnc[nH]1`, which “activity change, negative = inhibition” value is on record?
**A.** 8.68% (inactive)

**Q.** `CCOc1ccc(CCNC(=O)c2cc3cnccc3n2Cc2cccc(C)c2)cc1OCC` was tested. Which “activity change, negative = inhibition” value did it give?
**A.** -4.11% (inactive)

**Q.** How did the “activity change, negative = inhibition” value turn out when `Cc1cc(-c2nnc3n2CCCCC3)c(C)n1-c1cccnc1` was run?
**A.** -12.3% (inactive)

**Q.** How did the “activity change, negative = inhibition” value turn out when `Cc1nn2c(=O)cc(N3CCNCC3)nc2s1` was run?
**A.** 1.44% (inactive)

**Q.** Which “activity change, negative = inhibition” value does the source give for `COC1CC(O[C@H]2CC[C@]3(C=O)C4CC[C@]5(C)[C@@H](C6=CC(=O)OC6)CC[C@]5(O)[C@@H]4CC[C@]3(O)C2)OC(C)C1O[C@@H]1O[C@H](CO)[C@@H](O)[C@H](O)[C@H]1O` (some centres not stated) here?
**A.** 10.8% [at 16.9 µM] (inactive)

**Q.** Which “activity change, negative = inhibition” value does the source give for `C[N@@+]1(CC2CC2)CC[C@]23c4c5ccc(O)c4O[C@H]2C(=O)CC[C@@]3(O)[C@H]1C5` here?
**A.** 2.44% (inactive)

**Q.** With `Cc1sc2c(c1C)C(c1ccc(Cl)cc1)=N[C@@H](CC(=O)Nc1ccc(O)cc1)c1nnc(C)n1-2` as the compound, how does the “activity change, negative = inhibition” value read?
**A.** 4.74% [at 16.9 µM] (inactive)

**Q.** With `CC[C@H](C)[C@@H]([C@@H](CC(=O)N1CCC[C@H]1[C@H](OC)[C@@H](C)C(=O)N[C@@H](Cc1ccccc1)c1nccs1)OC)N(C)C(=O)[C@@H](NC(=O)C(C)(C)N)C(C)C` (H-[Aib]V[Dil][Dolaproine]-Doe) as the compound, how does the “activity change, negative = inhibition” value read?
**A.** 3.23% (inactive)
